# Laboratory results published in publication PMC7862700, “An all-to-all approach to the identification of sequence-specific readers for epigenetic DNA modifications on cytosine”.
# Tests used:
# Assay in all cases: DAPPL (digital affinity profiling via proximity ligation, sequencing); 10 mM Tris-HCl pH 7.5, 50 mM NaCl, 1 mM DTT, 4% glycerol, room temperature, 30 min; GST-TFs on glutathione beads, 16-mer random dsDNA library, 0.1% formaldehyde crosslink after washing; high values mean tight binding
# Settings in all cases: protein: recombinant; tags: N-terminal GST; dsDNA, one strand shown
# FLI1 = target: T1, FLI1 (Homo sapiens, UniProt Q01543 1-452)
# T1 sequence: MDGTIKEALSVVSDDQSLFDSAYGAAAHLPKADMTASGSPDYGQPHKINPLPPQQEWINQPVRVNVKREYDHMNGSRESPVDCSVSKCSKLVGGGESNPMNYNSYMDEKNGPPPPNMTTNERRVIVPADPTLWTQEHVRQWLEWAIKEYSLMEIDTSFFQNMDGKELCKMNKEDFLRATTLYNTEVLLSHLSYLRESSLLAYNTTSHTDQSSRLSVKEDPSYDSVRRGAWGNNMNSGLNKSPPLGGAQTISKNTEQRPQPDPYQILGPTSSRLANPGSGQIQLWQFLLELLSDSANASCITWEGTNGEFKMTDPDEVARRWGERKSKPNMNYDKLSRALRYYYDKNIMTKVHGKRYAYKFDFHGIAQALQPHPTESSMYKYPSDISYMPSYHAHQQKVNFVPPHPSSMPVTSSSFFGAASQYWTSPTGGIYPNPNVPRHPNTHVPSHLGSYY
# Method in brief: (§1)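 Sequencing on an Illumina NextSeq500 followed washing, crosslinking with 0.1% formaldehyde, proximity ligation (BsaI/T4 ligase, 1 h, 37 °C) and PCR amplification of pools that had been incubated for 30 min at room temperature with 200 nmole of a random double-stranded 16-mer DNA library in Tris/NaCl/DTT/glycerol buffer. Each pool held DNA-barcoded human transcription factors, expressed in yeast as GST fusions and captured on glutathione beads, plus a tag-only sample. Binding signal is a hexamer's read frequency for a factor divided by its frequency in the tag-only sample.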
# ELK1 = target: T2, ELK1 (Homo sapiens, UniProt P19419 1-428)
# T2 sequence: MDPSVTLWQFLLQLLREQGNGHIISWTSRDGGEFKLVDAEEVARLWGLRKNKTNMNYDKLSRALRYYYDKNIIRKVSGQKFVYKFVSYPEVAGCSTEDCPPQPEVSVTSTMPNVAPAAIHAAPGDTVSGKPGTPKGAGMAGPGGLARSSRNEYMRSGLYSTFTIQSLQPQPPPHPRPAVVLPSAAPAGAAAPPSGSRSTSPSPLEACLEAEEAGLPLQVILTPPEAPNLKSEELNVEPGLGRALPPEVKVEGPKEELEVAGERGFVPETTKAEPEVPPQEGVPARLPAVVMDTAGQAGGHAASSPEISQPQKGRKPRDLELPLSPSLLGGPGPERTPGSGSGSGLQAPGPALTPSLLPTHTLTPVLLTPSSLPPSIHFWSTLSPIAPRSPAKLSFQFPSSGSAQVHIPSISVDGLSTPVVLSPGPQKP
# Method in brief: as §1
# GABPA = target: T3, GABPA (Homo sapiens, UniProt Q06546 1-454)
# T3 sequence: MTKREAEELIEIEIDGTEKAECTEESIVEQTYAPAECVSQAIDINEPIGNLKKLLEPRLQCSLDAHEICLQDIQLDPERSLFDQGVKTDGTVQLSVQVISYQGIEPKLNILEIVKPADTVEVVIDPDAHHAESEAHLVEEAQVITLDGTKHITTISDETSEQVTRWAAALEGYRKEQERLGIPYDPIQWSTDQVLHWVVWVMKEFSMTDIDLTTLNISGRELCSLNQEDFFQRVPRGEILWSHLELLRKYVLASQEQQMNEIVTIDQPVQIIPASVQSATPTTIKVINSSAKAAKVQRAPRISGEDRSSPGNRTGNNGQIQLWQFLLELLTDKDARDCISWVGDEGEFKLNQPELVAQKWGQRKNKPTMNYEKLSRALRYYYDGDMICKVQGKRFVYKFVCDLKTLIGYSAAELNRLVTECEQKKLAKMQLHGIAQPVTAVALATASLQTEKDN
# Method in brief: as §1
# ERG = target: T4, ERG (Homo sapiens, UniProt P11308 1-479)
# T4 sequence: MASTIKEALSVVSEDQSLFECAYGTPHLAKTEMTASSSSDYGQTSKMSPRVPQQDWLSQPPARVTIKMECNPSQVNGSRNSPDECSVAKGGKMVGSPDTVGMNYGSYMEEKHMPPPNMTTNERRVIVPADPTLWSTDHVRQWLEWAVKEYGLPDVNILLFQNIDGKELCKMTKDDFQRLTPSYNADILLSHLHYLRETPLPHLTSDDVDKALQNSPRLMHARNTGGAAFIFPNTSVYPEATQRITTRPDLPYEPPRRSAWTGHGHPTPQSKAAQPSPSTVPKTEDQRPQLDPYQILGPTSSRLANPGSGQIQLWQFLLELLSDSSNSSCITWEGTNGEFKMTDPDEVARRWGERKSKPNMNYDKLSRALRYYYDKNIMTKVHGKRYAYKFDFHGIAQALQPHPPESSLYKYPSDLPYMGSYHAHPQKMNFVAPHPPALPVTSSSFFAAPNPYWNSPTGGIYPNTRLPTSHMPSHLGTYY
# Method in brief: as §1
# ELF1 = ELF1 (Homo sapiens, UniProt P32519 1-619)
# ELF1, sequence (P32519 whole entry): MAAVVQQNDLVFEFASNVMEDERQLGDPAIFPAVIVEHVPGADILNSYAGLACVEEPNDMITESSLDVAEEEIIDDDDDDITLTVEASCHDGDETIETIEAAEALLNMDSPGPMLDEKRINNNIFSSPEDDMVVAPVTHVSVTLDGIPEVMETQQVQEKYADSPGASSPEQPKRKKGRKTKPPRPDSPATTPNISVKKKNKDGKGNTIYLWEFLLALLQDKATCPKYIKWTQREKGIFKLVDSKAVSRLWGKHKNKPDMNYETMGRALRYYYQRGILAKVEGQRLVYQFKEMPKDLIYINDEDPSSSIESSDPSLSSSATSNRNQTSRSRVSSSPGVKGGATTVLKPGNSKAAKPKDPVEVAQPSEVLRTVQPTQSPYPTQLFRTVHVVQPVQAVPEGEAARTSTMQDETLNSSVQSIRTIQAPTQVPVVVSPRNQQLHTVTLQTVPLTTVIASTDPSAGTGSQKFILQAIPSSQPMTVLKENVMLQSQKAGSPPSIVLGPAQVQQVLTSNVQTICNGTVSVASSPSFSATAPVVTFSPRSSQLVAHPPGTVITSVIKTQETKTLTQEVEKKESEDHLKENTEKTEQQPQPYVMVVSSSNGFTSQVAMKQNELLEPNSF
# Method in brief: as §1
# EHF = target: T5, EHF (Homo sapiens, UniProt Q9NZC4 1-300)
# T5 sequence: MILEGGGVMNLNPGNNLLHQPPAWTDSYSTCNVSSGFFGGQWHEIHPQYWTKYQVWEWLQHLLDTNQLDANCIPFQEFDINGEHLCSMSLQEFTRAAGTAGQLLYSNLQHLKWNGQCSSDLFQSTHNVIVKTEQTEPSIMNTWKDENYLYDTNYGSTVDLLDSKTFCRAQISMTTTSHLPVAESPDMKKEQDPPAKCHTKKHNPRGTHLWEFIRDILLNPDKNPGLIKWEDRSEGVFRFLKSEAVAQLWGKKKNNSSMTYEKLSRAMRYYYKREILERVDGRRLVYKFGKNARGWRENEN
# Method in brief: as §1
# SPI1 = SPI1 (Homo sapiens, UniProt P17947 1-270)
# Method in brief: as §1
# SPIB = SPIB (Homo sapiens, UniProt Q01892 1-262)
# SPIB, sequence (Q01892 whole entry): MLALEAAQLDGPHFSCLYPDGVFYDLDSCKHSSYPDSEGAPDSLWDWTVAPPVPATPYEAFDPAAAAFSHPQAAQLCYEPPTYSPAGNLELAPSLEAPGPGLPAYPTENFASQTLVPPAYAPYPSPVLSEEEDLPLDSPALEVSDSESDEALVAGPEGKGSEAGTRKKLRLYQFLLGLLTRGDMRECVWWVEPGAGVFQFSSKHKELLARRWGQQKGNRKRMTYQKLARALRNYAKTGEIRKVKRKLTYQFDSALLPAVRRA
# Method in brief: as §1
# ELK3 = target: T6, ELK3 (Homo sapiens, UniProt P41970 1-407)
# T6 sequence: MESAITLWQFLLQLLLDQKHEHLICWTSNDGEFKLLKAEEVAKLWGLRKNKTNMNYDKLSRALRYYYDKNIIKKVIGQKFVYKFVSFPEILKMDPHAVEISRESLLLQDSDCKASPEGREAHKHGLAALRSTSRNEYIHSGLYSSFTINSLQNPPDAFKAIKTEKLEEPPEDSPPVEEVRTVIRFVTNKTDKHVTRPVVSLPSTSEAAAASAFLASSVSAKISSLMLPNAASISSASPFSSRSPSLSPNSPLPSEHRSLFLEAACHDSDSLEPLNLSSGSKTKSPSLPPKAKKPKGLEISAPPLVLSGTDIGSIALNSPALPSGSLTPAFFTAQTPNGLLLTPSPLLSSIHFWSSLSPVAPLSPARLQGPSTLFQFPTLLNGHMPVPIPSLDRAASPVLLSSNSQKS
# Method in brief: as §1
# FEV = target: T7, FEV (Homo sapiens, UniProt Q99581 1-238)
# T7 sequence: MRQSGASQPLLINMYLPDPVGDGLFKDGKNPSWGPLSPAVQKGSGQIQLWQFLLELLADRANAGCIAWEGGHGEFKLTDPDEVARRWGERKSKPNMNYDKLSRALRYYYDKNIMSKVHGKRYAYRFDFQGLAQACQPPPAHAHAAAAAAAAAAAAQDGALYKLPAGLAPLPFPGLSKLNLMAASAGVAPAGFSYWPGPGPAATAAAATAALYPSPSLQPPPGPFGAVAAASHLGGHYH
# Method in brief: as §1
# ETV5 = ETV5 (Homo sapiens, UniProt P41161 1-510)
# ETV5, sequence (P41161 whole entry): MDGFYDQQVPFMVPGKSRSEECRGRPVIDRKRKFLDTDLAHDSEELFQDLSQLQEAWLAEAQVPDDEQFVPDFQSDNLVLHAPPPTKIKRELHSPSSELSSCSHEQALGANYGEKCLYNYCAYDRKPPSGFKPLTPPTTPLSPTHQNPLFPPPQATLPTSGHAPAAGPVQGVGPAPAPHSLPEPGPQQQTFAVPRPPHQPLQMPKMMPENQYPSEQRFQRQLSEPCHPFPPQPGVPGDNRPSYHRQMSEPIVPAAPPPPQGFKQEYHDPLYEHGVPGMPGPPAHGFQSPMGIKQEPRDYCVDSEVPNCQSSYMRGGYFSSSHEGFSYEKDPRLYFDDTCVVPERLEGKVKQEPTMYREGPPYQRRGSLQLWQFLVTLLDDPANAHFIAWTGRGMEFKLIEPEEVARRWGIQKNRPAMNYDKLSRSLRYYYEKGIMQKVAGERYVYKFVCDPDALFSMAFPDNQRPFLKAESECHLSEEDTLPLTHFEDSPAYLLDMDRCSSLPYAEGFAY
# Method in brief: as §1
# SPIC = target: T8, SPIC (Homo sapiens, UniProt Q8N5J4 1-248)
# T8 sequence: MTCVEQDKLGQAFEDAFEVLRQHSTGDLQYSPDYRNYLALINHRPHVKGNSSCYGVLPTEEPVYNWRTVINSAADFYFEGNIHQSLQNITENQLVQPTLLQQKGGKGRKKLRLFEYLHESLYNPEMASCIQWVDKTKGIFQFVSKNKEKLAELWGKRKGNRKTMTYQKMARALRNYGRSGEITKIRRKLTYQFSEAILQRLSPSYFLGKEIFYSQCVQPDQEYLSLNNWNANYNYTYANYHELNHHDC
# Method in brief: as §1
# ETV1 = ETV1 (Homo sapiens, UniProt P50549 1-477)
# ETV1, sequence (P50549 whole entry): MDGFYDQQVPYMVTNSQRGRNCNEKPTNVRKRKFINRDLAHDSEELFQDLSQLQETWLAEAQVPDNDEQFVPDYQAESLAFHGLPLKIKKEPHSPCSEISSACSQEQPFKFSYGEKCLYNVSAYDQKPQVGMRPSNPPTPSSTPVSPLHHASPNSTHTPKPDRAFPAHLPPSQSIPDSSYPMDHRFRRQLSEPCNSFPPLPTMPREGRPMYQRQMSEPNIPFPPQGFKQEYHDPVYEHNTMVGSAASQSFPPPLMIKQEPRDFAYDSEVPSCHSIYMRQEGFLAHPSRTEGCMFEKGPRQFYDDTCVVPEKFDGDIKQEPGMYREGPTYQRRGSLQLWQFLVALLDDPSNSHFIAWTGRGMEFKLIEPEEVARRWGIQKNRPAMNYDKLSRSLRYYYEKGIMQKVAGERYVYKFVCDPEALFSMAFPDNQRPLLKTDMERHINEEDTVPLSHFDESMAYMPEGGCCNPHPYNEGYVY
# Method in brief: as §1
# ERF = target: T9, ERF (Homo sapiens, UniProt P50548 1-548)
# T9 sequence: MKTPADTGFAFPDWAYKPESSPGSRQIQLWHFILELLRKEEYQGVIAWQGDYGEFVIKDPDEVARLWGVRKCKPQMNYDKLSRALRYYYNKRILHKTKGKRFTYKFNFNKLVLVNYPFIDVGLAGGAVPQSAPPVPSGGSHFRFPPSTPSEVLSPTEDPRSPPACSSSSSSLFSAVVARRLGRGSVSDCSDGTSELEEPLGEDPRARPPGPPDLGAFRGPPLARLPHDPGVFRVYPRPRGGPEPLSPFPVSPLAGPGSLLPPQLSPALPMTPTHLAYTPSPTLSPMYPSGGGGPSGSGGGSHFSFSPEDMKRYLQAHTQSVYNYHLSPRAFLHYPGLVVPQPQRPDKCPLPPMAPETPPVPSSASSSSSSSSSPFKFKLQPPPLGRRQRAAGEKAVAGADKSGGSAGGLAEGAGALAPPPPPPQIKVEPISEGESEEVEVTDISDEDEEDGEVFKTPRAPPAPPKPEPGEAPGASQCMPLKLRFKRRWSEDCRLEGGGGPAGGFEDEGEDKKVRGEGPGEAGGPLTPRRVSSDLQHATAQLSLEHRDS
# Method in brief: as §1
# ETV3L = target: T10, ETV3L (Homo sapiens, UniProt Q6ZN32 1-361)
# T10 sequence: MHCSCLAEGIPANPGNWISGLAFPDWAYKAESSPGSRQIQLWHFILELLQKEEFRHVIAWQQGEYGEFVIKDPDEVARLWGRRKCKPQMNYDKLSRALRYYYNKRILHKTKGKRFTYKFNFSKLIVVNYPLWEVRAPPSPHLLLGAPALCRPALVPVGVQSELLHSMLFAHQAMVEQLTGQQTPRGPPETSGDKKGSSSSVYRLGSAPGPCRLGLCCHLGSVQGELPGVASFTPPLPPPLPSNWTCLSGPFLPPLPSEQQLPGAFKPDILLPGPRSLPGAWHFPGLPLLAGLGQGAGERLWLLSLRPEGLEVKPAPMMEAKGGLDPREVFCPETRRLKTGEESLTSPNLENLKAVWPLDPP
# Method in brief: as §1
# ETS2 = target: T11, ETS2 (Homo sapiens, UniProt P15036 1-469)
# T11 sequence: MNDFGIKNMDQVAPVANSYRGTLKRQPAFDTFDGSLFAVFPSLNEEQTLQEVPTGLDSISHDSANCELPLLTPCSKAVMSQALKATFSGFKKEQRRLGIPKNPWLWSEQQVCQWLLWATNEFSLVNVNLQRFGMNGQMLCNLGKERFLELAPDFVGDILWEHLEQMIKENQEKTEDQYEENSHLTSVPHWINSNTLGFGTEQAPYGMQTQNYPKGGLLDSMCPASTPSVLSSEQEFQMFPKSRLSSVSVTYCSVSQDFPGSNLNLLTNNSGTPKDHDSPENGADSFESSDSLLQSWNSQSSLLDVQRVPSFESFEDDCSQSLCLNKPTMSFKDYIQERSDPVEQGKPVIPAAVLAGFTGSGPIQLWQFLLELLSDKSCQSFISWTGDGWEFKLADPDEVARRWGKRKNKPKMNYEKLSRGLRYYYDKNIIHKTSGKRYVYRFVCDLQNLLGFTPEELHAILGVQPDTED
# Method in brief: as §1
# ETV3 = target: T12, ETV3 (Homo sapiens, UniProt P41162-2 1-143)
# T12 sequence: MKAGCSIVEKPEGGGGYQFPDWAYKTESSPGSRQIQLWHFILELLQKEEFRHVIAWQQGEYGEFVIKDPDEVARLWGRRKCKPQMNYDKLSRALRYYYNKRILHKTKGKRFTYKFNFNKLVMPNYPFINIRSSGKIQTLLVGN
# Method in brief: as §1
# ETV6 = ETV6 (Homo sapiens, UniProt P41212 1-452)
# ETV6, sequence (P41212 whole entry): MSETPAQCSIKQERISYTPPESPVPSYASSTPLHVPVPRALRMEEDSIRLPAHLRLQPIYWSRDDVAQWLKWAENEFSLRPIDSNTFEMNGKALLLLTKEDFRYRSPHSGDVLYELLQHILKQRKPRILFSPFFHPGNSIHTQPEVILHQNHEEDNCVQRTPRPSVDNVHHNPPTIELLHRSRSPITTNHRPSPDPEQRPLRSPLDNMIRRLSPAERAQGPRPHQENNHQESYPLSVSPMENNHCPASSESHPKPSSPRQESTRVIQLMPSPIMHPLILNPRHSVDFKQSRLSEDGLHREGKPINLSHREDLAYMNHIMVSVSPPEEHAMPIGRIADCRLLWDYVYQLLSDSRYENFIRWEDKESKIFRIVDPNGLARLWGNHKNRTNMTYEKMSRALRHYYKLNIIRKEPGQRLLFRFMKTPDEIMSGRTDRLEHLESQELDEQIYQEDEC
# Method in brief: as §1
sequence,measurement,setting,value
AGTGGT,binding signal,FLI1,"1.04 fold enrichment (6-mer frequency, TF over GST control)"
same,binding signal,ELK1,"1.03 fold enrichment (6-mer frequency, TF over GST control)"
same,binding signal,GABPA,"1.09 fold enrichment (6-mer frequency, TF over GST control)"
same,binding signal,ERG,"1.06 fold enrichment (6-mer frequency, TF over GST control)"
same,binding signal,ELF1,"1.06 fold enrichment (6-mer frequency, TF over GST control)"
same,binding signal,EHF,"1.11 fold enrichment (6-mer frequency, TF over GST control)"
same,binding signal,SPI1,"1.42 fold enrichment (6-mer frequency, TF over GST control)"
same,binding signal,SPIB,"1.22 fold enrichment (6-mer frequency, TF over GST control)"
same,binding signal,ELK3,"1.15 fold enrichment (6-mer frequency, TF over GST control)"
same,binding signal,FEV,"1.02 fold enrichment (6-mer frequency, TF over GST control)"
same,binding signal,ETV5,"1.14 fold enrichment (6-mer frequency, TF over GST control)"
same,binding signal,SPIC,"1.22 fold enrichment (6-mer frequency, TF over GST control)"
same,binding signal,ETV1,"1.02 fold enrichment (6-mer frequency, TF over GST control)"
same,binding signal,ERF,"1.14 fold enrichment (6-mer frequency, TF over GST control)"
same,binding signal,ETV3L,"1.06 fold enrichment (6-mer frequency, TF over GST control)"
same,binding signal,ETS2,"1.12 fold enrichment (6-mer frequency, TF over GST control)"
same,binding signal,ETV3,"1.09 fold enrichment (6-mer frequency, TF over GST control)"
same,binding signal,ETV6,"1.11 fold enrichment (6-mer frequency, TF over GST control)"
